Results on 20 molecules are retold here after PubChem BioAssay (NCI).

Structures are written as SMILES. Compounds without any hit were thinned out: in the full panel of roughly 83,000, 20% have a hit.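 Note: values are percent growth. 100 is the growth of untreated cells, values between 100 and 0 indicate rising inhibition; between -100 and 0 indicates cell death.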 A number with no mark means an inactive call. Active and inactive are the calls of the source. The calls were made as follows: active = growth percent below 10; inactive = the rest.

Test in all cases: NCI-60 one-dose screen, 48 h (100 = growth as untreated, 0 = no growth, -100 = all killed)
For test [1], the system named is T-47D breast. Particulars: 10 µM.
Test [2] has as its system BT-549 breast. Particulars: 10 µM.
Test [3] has as its system MDA-MB-435 melanoma. To be noted: 10 µM.
Test [4] concerns SW-620 colon. To be noted: 10 µM.
The subject of test [5] is MCF7 breast. To be noted: 10 µM unless noted.
Test [6] deals with HCT-116 colon. To be noted: 10 µM.
The subject of test [7] is KM12 colon. Particulars: 10 µM.
Test [8] deals with HCC-2998 colon. Particulars: 10 µM.

Consider `CCOC(=O)C1=C(C)NC(=O)NC1c1cccs1` (stereo not given), for which the growth in test [1] was 102%; in test [2], 123%; in test [3] it was 125%; in test [4], 105%; in test [5], 101%; in test [6] it was 116%. The growth in test [7] is 109%.
Consider `CC(O)COc1ccc(-c2ccccc2)cc1` (stereo not given), for which the growth in test [1] was 94%; in test [2], 104%; in test [3] it was 104%; in test [4], 103%; in test [5] it was 100%; in test [6], 97.7%. In test [7], the growth is 105%.
`O=[N+]([O-])c1ccccc1N=Nc1ccc(O)cc1O`: the growth in test [1] is 104%; in test [2], 101%; in test [3], 120%; in test [4] it was 116%; in test [5], 94.7%; in test [6], 100%. For the same molecule, the growth in test [7] is 110%.
In the case of `OC(c1ccccn1)C(O)c1ccccn1` (stereo not given), the growth in test [1] is 109%; in test [2] it was 106%; in test [3], 115%; in test [4], 109%; in test [5], 101%; in test [6], 106%. The growth in test [7] was 109%.
For the molecule `Nc1ncnc2[nH]ncc12`, the growth in test [1] is 6% (active); in test [2], -32.8% (active); in test [3] it was 15.2%; in test [4] it was 17.5%; in test [5] it was 7.48% (active); in test [6], 5.13% (active). In test [7], the growth is 18%.
With `CCC(C#N)(CC)c1ccccc1`, the growth was 95.3% in test [1]; 100% in test [2]; 104% in test [3]; 104% in test [4]; 95.4% in test [5]; 105% in test [6]. Moreover, the growth in test [7] was 106%.
Take `COc1ccc(C(O)c2ccccc2)cc1` (stereo not given): the growth in test [1] is 87.3%; in test [2], 121%; in test [3], 102%; in test [4], 90.3%; in test [5] it was 97.5%; in test [6] it was 110%. For the same molecule, in test [7], the growth was 93.7%.
Consider `O=[N+]([O-])c1ccc(Sc2ccncn2)c([N+](=O)[O-])c1`, for which the growth in test [1] was 48.3%; in test [2], 74.9%; in test [3] it was 8.62% (active); in test [4] it was 23%; in test [6], 20.1%; in test [8], 90.5%. In addition, the growth in test [7] is 76.2%.
In the case of `CCCNc1ccc(C2=NCCCN2)cc1`, the growth in test [1] is 97.3%; in test [2], 90%; in test [3] it was 95.9%; in test [4] it was 102%; in test [5] it was 97.7%; in test [6] it was 97%. Also, the growth in test [7] was 94.5%.
Turning to `CCOC(=O)Nc1nn[nH]n1`, the growth in test [1] was 113%; in test [2], 106%; in test [3], 111%; in test [4], 90.2%; in test [5] it was 103%; in test [6], 107%. Further, the growth in test [7] was 106%.
For `C[N+](C)(C)C(=O)c1ccccc1`, the growth is 90.4% in test [1]; 101% in test [2]; 114% in test [3]; 107% in test [4]; 96.2% in test [5]; 97.9% in test [6]. The growth in test [7] was 112%.
Consider `S=c1nn[nH]c2ccccc12`, for which the growth in test [1] was 109%; in test [2], 106%; in test [3], 120%; in test [4], 113%; in test [5], 99.2%; in test [6], 103%. In test [7], the growth was 101%.
With `CC(C)C1CCCCC1O` (stereo not given), the growth in test [1] was 107%; in test [2], 105%; in test [3], 100%; in test [4] it was 107%; in test [5], 107%; in test [6], 109%. Moreover, in test [7], the growth was 107%.
Turning to `CC(CC(=O)c1ccccc1)c1ccccc1` (stereo not given), the growth in test [1] is 104%; in test [2] it was 107%; in test [3], 99.8%; in test [4], 102%; in test [5], 105%; in test [6] it was 106%. Also, the growth in test [7] is 113%.
In the case of `O=C(O)c1cccc([N+](=O)[O-])c1O`, the growth was 101% in test [1]; 93.6% in test [2]; 101% in test [3]; 105% in test [4]; 119% in test [5]; 98.9% in test [6]. Further, the growth in test [7] is 110%.
Turning to `O=[N+]([O-])c1ccccc1S(=O)c1ccccc1[N+](=O)[O-]`, the growth is 73.1% in test [1]; 95.3% in test [2]; 72.2% in test [3]; 44.6% in test [4]; 95.2% in test [5]; 51.8% in test [6]. Besides, in test [7], the growth was 88.1%.
As for `C[C@@H](c1ccccc1)[C@@H](C(=O)O)c1ccccc1`, the growth is 101% in test [1]; 97.6% in test [2]; 104% in test [3]; 103% in test [4]; 93.4% in test [5]; 102% in test [6]. The growth in test [7] is 109%.
On to `COc1ncnc2c1cnn2C`, for which the growth is 97.1% in test [1]; 95.4% in test [2]; 107% in test [3]; 105% in test [4]; 101% in test [5]; 103% in test [6]. The growth in test [7] was 103%.
As to `O=c1[nH]n(-c2ccccc2)c(=O)cc1Cl`, the growth is 97.8% in test [1]; 100% in test [2]; 110% in test [3]; 102% in test [4]; 96.8% in test [5]; 103% in test [6]. Moreover, in test [7], the growth is 112%.
`CCCCOC(OCCCC)c1ccccc1`: the growth was 100% in test [1]; 107% in test [2]; 112% in test [3]; 110% in test [4]; 97.8% in test [5]; 112% in test [6]. Besides, the growth in test [7] was 110%.
